# Compound activity as filed in PubChem BioAssay.
# Only some compounds are listed: those with a hit (about 6% of all), similar ones and a draw of the others.
# D3 ag = activates the human D3 dopamine receptor; D3R DiscoveRx beta-arrestin cells, luminescence, 90 min; max activation, %; 410,000 compounds, 0.58% hits; AID 652048; in the data active = max activation above about 30%; note: 0% is about no effect
# Target sequence (P35462 whole entry, looked up): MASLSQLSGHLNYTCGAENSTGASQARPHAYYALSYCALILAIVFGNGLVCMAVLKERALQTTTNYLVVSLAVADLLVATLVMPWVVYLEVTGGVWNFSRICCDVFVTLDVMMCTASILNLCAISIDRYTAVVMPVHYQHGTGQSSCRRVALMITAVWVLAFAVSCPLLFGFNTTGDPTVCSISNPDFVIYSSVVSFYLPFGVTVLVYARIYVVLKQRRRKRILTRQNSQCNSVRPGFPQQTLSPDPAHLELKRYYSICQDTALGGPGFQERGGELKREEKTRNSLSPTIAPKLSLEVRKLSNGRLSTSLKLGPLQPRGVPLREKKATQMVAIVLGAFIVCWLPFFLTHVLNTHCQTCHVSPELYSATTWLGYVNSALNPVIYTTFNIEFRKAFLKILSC
#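 Agonist mode: compounds and dopamine controls were applied to plated cells for 90 min at 37 degrees C after an overnight attachment at 1500 cells/well. Luminescent read-out followed 30 - 60 minutes at room temperature with DiscoveRx detection reagent.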
# D3 antag = D3 dopamine receptor (human) antagonism; D3R cells, DiscoveRx beta-arrestin luminescence, antagonist mode; stronger effect = lower value; 360,000 compounds, 2.5% hits; P35462; max response, negative = inhibition, %; in the data active = max response below about -50%; inconclusive = no clear call, values can overlap the other calls; note: % is set by controls: 0 for no effect and ±100 for the full control effect
#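 Cells expressing the human receptor were seeded at 1500 cells/well, incubated overnight at 37 degrees C in 5% CO2, then exposed to library compounds with dopamine controls for 90 minutes at 37 degrees C before luminescent detection.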
# D1 antagonist = human D1 dopamine receptor antagonism; HEK293 TREx D1 cells, calcium flux, dopamine EC80; stronger effect = lower value; activity change, negative = inhibition, % at 10 µM; 360,000 compounds, 3.2% hits; AID 504652; in the data active = activity change below about -30%; note: % is set by controls: 0 for no effect and ±100 for the full control effect
#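 Allosteric or orthosteric antagonism assessed as attenuation of the calcium response to EC80 dopamine, added 180 s after compound, in induced HEK293 Trex D1 cells loaded with no-wash calcium dye.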
# D1 ag = human D1 receptor agonism; P21728; HEK293 T-REx D1 cells, calcium flux, agonist mode; activation, % at 2 µM; 360,000 compounds, 1% hits; AID 504660; in the data active = activation above about 30%; note: 0% is about no effect
#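 Tetracycline-induced HEK293 TREx D1 cells, force-coupled to calcium signalling, were dye-loaded with a no-wash calcium kit. Compound was pin-added after a 10 s baseline. Fluorescence was read kinetically at 1 cycle/s for 180 s, with calcium rises flagged as agonism.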
# D1 potentiator = potentiators of human D1 dopamine receptor. HEK293 TREx D1 cells, calcium flux, dopamine EC20 potentiation. potentiation, % at 10 µM. 360,000 compounds, 0.036% hits; in the data active = potentiation above about 30%; note: 0% is about no effect
# * = called active by the depositor; ? = inconclusive; nt = not tested or not shown.
SMILES,D3 ag,D3 antag,D1 antagonist,D1 ag,D1 potentiator
NC(=S)NNC(=O)C12CC3CC(CC(C3)C1)C2,2,2,-24,185*,8
CN(C)c1ccc(C(=S)N2CCN(Cc3ccccc3)CC2)cc1,-19,-50*,11,0,-4
NS(=O)(=O)c1ccc(CCNc2nc3c(-c4cccc(F)c4)nnn3c3ccc(Cl)cc23)cc1,0,nt,-15,4,-1
COc1ccc(/C=N/Nc2ncc(-c3ccccc3)cn2)c(OC)c1,-6,-16,-6,3,-4
Cn1c(-c2ccc3ccccc3n2)nc2cnccc21,12,-59*,9,2,-5
Cc1cc(Nc2ccccc2C)n2nc(Cc3ccc(Cl)cc3)nc2n1,7,nt,-11,2,2
Cc1ccc(Cn2c(=O)n(CCCCC(=O)NCCc3ccc(Cl)cc3)c(=O)c3ccccc32)cc1,1,nt,-9,11,0
COc1ccc(C)cc1NC(=O)C(=O)NCC(c1cccnc1)N1CCc2ccccc21 (centres undefined),10,nt,6,1,-2
Cc1ccn2c(-c3csc(NCc4ccco4)n3)c(C)nc2c1,-8,0,-42*,8,-11
CCCCNc1c(-c2ccc(OC)c(SC(C)CC)c2)nc2cnccn12 (centres undefined),53*,79,nt,nt,nt
CCOC(=O)NN1C(=O)c2ccccc2NC1c1ccccn1 (centres undefined),-3,-19,-30*,3,-3
Cc1cccc(N2CCN(C(=O)C3CCN(S(=O)(=O)Cc4ccccc4)CC3)CC2)c1C,-6,nt,2,2,-1
COc1ccc(C(=O)NNC(=O)c2cc3cc([N+](=O)[O-])ccc3oc2=O)cc1OC,-23,-53*,7,0,-5
CCOC(=O)c1oc2ccccc2c1CN1CCN(c2ccccc2)CC1,-4,-77*,4,1,-2
c1ccc(COc2ccccc2CNC2CCCC2)cc1,-15,?,nt,8,-1
CCC(=O)N(CCC1(C(C)C)CCOC(C)(C)C1)C(C)c1cccs1 (centres undefined),-16,4,0,0,5
O=C1CC2(CCCC2)CC(=O)N1CCCCN1CCN(c2ncccn2)CC1,-89,-100*,-17,2,-4
C#CCOCCOCCOCCNc1nc(N2CCN(C(=O)CCCCCCCCCCNC(=O)[C@@H](CCC(=O)O)n3cc(CCCCCN)nn3)CC2)nc(N2CCN(C(=O)CCCCCCCCCCNC(=O)[C@H](CCCCN)n3cc(C[C@@H](C)CC)nn3)CC2)n1,3,?,67,65*,44*
CC(=O)Nc1ccc(S(=O)(=O)NCc2ccc(C(=O)NCc3ccc(Cl)cc3)cc2)cc1,-9,-19,-3,-1,7
CC(C)(C)c1cc(C(=O)N/N=C/c2ccc(-c3ccccc3[N+](=O)[O-])o2)n[nH]1,-28,?,1,1,0
O=C1CC(NNC(=O)c2ccccc2)C(=O)N1 (centres undefined),3,-19,-40*,2,-5
CCOC(=O)c1ccc(NC(=O)CC2Nc3ccccc3NC2=O)cc1 (centres undefined),-5,nt,6,1,0
COc1ccc(/C=C/C(=O)Nc2ccc(C)cc2)cc1,-12,nt,-65*,1,-2
O=C(c1cc(-c2ccccc2O)on1)N1CCc2ccccc2C1,-2,-21,-32*,3,-6
CCCc1cc(C(=O)Nc2cccc([N+](=O)[O-])c2)cs1,-8,-22,-32*,11,-5
SMILES,D3 ag,D3 antag,D1 antagonist,D1 ag,D1 potentiator
Cc1ccc(C)c(CSCc2nc3ccccc3[nH]2)c1,2,2,-12,11,-5
C[C@H](NC(=O)c1nc[nH]c1C(=O)N1CCNCC1)C(=O)OC(C)(C)C,11,4,8,0,5
Cc1cccc(NS(=O)(=O)c2ccc3c(c2)CC(C)N3C(=O)C2CCC2)c1C (centres undefined),1,nt,-34*,13,-3
Cc1nc(CNS(=O)(=O)c2ccc3c(c2)CCCC3)cs1,2,-3,-46*,10,-11
O=C(NCCNC1CCC(c2ccccc2)CC1)c1cccs1 (centres undefined),-11,-54*,4,13,-3
CCC(C)NS(=O)(=O)c1ccc(NC(=O)c2ccc([N+](=O)[O-])cc2Cl)cc1 (centres undefined),2,17,-31*,4,-4
Cn1cc(S(C)=O)c(=O)c2ccc(F)cc21 (centres undefined),4,nt,nt,nt,nt
Cc1ccc(S(=O)(=O)N2CCN(C(=O)COC(=O)CCOc3ccccc3C)CC2)cc1,3,4,-36*,12,-18
O=C(O)c1cc2cccc(S(=O)(=O)N3CCOCC3)c2cc1O,12,-54*,-7,1,-2
Cc1cccc(NC(=O)C(C)N2C(=O)c3ccccc3S2(=O)=O)n1 (centres undefined),-3,-30,2,2,1
CN(C(=O)CSc1nc2ccc(NC(=O)COc3ccc(F)cc3)cc2s1)c1ccccc1,-3,nt,-11,7,-2
O=C(c1ccccc1)N1CCN(Cc2ccc3c(c2)OCO3)CC1,-25,-78*,-10,0,-3
C=CCN(c1ccccc1)S(=O)(=O)c1cccc(C(=O)Nc2nnc(SCC)s2)c1,22,105,-85*,1,-12
Cc1c(NC(=S)NC(=O)Cc2ccccc2)cccc1C(=O)O,0,21,-9,1,-2
O=C(C1COc2ccccc2O1)N1CCN(Cc2ccc3c(c2)OCO3)CC1 (centres undefined),-20,?,-21,4,-10
CC1CCN(S(=O)(=O)c2ccc3c(c2)c(=O)c(C(=O)N2CCCCC2)cn3C)CC1,35*,7,1,-1,-2
N#C/C(=C(/O)CSc1nnc(Cc2cccs2)n1C1CCCCC1)c1nc2ccccc2[nH]1,5,1,2,30,-12
CC1CN(CCCCOc2cccc(Oc3ccccc3)c2)CC(C)O1 (centres undefined),-13,?,6,1,10
Cc1cc(C)c2c(CC(=O)NCCc3ccccc3)coc2c1,34*,-5,5,0,1
Oc1c(C(Nc2ccccn2)c2ccccn2)ccc2cccnc12 (centres undefined),-3,19,-3,1,4
Cc1cnc2c3c(cc(Cl)c2c1)-c1ccccc1S(=O)(=O)N3,nt,nt,-29,1,-5
Cc1cc(C)c2c(n1)sc1c(=O)n(-c3cc(Cl)ccc3C)nnc12,-4,nt,-5,0,3
c1ccc(-c2ccccc2OCCCCN2CCCCCC2)cc1,-3,-86*,-35*,28,-12
Cc1ccc(/C=N/NC(=O)c2ccoc2C)o1,1,-11,-5,1,-2
O=C1/C(=C/c2cccc(F)c2)Oc2cc(O)ccc21,11,7,-36*,34*,-5
